In the library only some 5% were active in any assay of this set; here they are far more common.
SENP7 block: inhibitors of human SENP7 protease. Q9BQF6. recombinant SENP7, Z-RLRGG-aminoluciferin luminescence, 40 min. inhibition, % at 5 µM. 330,000 compounds, 1.5% hits;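 active = inhibition above about 50% at the single test dose, limit read from the data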;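 note: plate controls were DMSO with enzyme for no effect and no enzyme buffer wells for full effect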
Target sequence (Q9BQF6 706-1050 limits assumed): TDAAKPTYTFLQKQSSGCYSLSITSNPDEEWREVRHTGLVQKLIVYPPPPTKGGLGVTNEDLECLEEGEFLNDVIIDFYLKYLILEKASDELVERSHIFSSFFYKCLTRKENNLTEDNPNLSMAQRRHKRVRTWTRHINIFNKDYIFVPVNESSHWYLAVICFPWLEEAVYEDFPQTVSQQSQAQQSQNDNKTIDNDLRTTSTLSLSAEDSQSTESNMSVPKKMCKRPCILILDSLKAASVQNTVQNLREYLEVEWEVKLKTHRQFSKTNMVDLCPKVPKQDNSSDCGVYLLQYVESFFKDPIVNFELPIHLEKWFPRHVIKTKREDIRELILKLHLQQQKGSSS
SENP8 block-1: inhibitors of human SENP8 protease | Q96LD8 | recombinant SENP8, Nedd8 substrate fluorescence | inhibition, % at 20 µM | 360,000 compounds, 0.64% hits | AID 602440; in the data active = inhibition mostly above about 40%, no sharp cut-off; inactive = mostly below about 27%
Target sequence (Q96LD8 whole entry, looked up): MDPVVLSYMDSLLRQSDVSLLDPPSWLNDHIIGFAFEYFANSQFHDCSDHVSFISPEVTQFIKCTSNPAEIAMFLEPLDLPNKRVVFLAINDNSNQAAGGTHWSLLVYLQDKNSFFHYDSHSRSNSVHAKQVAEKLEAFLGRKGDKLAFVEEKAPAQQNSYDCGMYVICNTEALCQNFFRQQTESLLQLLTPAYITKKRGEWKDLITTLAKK
SENP6 block: blocks the human protease SENP6; Q9GZR1; Recombinant SENP6 catalytic domain, aminoluciferin luminescence; inhibition, % at 10 µM; 330,000 compounds, 1.8% hits;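 active = inhibition above about 50% at the single tested dose, limit read from the data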;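 note: plate controls were DMSO wells with enzyme for no effect and DMSO wells lacking enzyme for full effect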
AHR act: activators of human aryl hydrocarbon receptor. P35869. AHR-responsive luciferase reporter cells, luminescence. activation, % at 5 µM. 320,000 compounds, 2.5% hits; in the data active = activation above about 47%;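 note: 0% = vehicle wells and 100% = reference agonist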
SENP8 block-2: SENP8 protease inhibition. purified SENP8, Z-RLRGG-aminoluciferin cleavage, luminescence. inhibition, % at 10 µM. 330,000 compounds, 1.2% hits; in the data active = inhibition above about 50%
EBI2 antag: blocks human EBI2 receptor beta-arrestin signaling | EBI2 beta-arrestin recruitment, luminescence, 7a,25-OHC stimulated | P32249 | inhibition, % at 5 µM | 360,000 compounds, 0.81% hits; in the data active = inhibition above about 38%;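 note: enzyme fragment complementation signal reports receptor beta-arrestin coupling in cells; 0% = agonist plus DMSO wells and 100% = wells without agonist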
EBI2 antag conf: EBI2 (human) antagonism, single concentration confirmation; shares compounds with EBI2 antag; EBI2 beta-arrestin luminescence, 7a,25-OHC antagonism; inhibition, % at 5 µM; 2,400 compounds, 29% hits;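 active = inhibition of at least 50%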
EBI2 agonist: counter-screen for EBI2 antagonists: EBI2 agonist activity; AID 652000; EBI2-expressing cells, agonist mode, luminescence, 60 min; 0% vehicle, 100% 7α,25-dihydroxycholesterol control; 2,400 tested, under 10 active; activation, % at 5 µM; shares compounds with EBI2 antag;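 active = activation of at least 50%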
bGal cs: counter-screen for EBI2 antagonists: E. coli beta-galactosidase inhibition. purified beta-galactosidase, luminescent Galacton Star, 15 min. inhibition, % at 5 µM. shares compounds with EBI2 antag. AID 652176. 2,400 compounds, 1% hits;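 active = replicate-average signal at least 3 plate SD below neutral wells, shown as high inhibition, flagging enzyme-inhibiting false positives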;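 note: 0% = DMSO wells with enzyme and 100% = wells lacking enzyme; higher means stronger loss of beta-gal luminescence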
* marks the source's active call; other numbers are inactive results; . = not tested or not shown.

SMILES | SENP7 block | SENP8 block-1 | SENP6 block | AHR act | SENP8 block-2 | EBI2 antag | EBI2 antag conf | EBI2 agonist | bGal cs
Cc1ccc([N+](=O)[O-])cc1-c1ccc2cccc(C)c2n1 | 0 | 11 | -4 | 6 | 6 | 51* | 39 | 0 | 3
CN(c1ccc([N+](=O)[O-])cc1C(=O)Nc1ccccc1)C1CCCCC1 | 2 | 20 | -6 | 8 | 2 | 41* | 32 | 0 | -13
Cc1ccc(OCCCn2ccnc2)c([N+](=O)[O-])c1 | 1 | 4 | -1 | 37 | 0 | -1 | . | . | .
COc1ccc(OC)c(C2=NOC(C(=O)NCc3cccs3)C2)c1 (stereo unspecified) | 3 | -133 | 0 | 0 | -1 | -5 | . | . | .
O=C1C=C(c2ccc(OC(F)(F)F)cc2)C[C@@H](c2ccc(F)cc2)C1 | 7 | 22 | -1 | 1 | -3 | 52* | 38 | 0 | -8
O=C(Nc1ccc(N2CCOCC2)cc1)c1ccc(Br)o1 | 50 | 4 | 45 | 5 | 33 | -8 | . | . | .
O=C(/C=C/c1cccc(Cl)c1)N1CCC(Cc2ccccc2)CC1 | 11 | 14 | 31 | 6 | 17 | 70* | 51* | 0 | -21
CCc1cccc(C)c1NC(=O)c1ccc2c(c1)CCN2S(C)(=O)=O | 3 | 10 | -6 | 1 | -2 | 3 | . | . | .
CC(=O)n1cc([C@H]2C=C(C(=O)N3CCN(Cc4ccccc4)CC3)O[C@@H](OCc3ccc(CO)cc3)C2)c2ccccc21 | 8 | -5 | 10 | 14 | 4 | 47* | 16 | -1 | -10
CCOc1ccccc1NC(=O)CN1CCc2ccccc2C1 | 5 | 7 | 18 | 15 | 3 | 8 | . | . | .
CCC1=NN(C(=O)CCc2ccc3c(c2)OCO3)C(O)(C(F)(F)F)C1 (stereo unspecified) | 4 | -4 | -4 | 45 | -9 | -8 | . | . | .
CCOC(=O)C1CCN(C(=O)COc2ccc(Br)cc2)CC1 | 2 | 24 | 2 | -3 | -1 | 75* | 67* | 0 | -12
CCCCn1nnnc1C(c1ccc(OC)cc1)N1CCN(C/C=C/c2ccccc2)CC1 (stereo unspecified) | . | 22 | . | . | . | 58* | 25 | 2 | 12
O=C(COC(=O)/C=C/c1ccc(OC(F)F)cc1)NC(=O)NCc1ccccc1 | 2 | -1 | 17 | 1 | -4 | 50* | 5 | 1 | -1
COc1cccc(-c2cc(C(=O)N3CCN(Cc4ccc5c(c4)OCO5)CC3)on2)c1 | -5 | 11 | 5 | -1 | -3 | 70* | 54* | 0 | -11
COC(=O)c1cnc(NNS(=O)(=O)c2ccc(C(F)(F)F)cc2)nc1C(F)(F)F | 3 | 7 | 7 | 0 | 8 | -12 | . | . | .
O=C1C=C(c2ccc3ncccc3c2)C[C@@H](c2ccc(F)cc2)C1 | 8 | 6 | -3 | -2 | -3 | 75* | 61* | -1 | 4
N#Cc1c(Cl)cccc1Oc1ccc(S(=O)(=O)Nc2ccccc2)cc1 | 5 | 19 | 1 | 0 | -1 | -3 | . | . | .
CC(=O)NC(C)(c1ccccc1)c1nc(-c2ccc(N(C)C)cc2)cs1 (stereo unspecified) | . | -22 | . | . | . | 12 | . | . | .
O=C(COc1ccc(Cl)cc1)N1CCN(S(=O)(=O)c2ccccc2)CC1 | -9 | 8 | -7 | 11 | -4 | 87* | 68* | -1 | -15
CCOC(=O)[C@H]1[C@H]2COc3ccc(Cl)cc3[C@H]2N2C(=O)CNC(=O)[C@@]12C | -7 | 10 | 2 | -1 | 15 | 8 | . | . | .
O=C(c1ccc(Cl)cc1)N1CCN(c2ccc(F)cc2)CC1 | 1 | 6 | -4 | 58* | -2 | 51* | 41 | 0 | 3
Cc1cccc(N2CCN(C(=O)/C=C/c3cccs3)CC2)c1C | -6 | 8 | 6 | 2 | 0 | 85* | 58* | -1 | -13
CC1=C(C(=O)Nc2cc(C(=O)N3CCN(c4ccc(Cl)cc4)CC3)ccc2C)SCCO1 | . | 1 | . | . | . | -3 | . | . | .
Cc1ccc(CON=C2CCN(c3ncc(C(F)(F)F)cc3Cl)CC2)cc1 | -2 | 1 | -3 | 0 | -1 | 43* | 4 | 0 | -12
SMILES | SENP7 block | SENP8 block-1 | SENP6 block | AHR act | SENP8 block-2 | EBI2 antag | EBI2 antag conf | EBI2 agonist | bGal cs
CCOC(=O)C1=C(O)/C(=C/c2cc(OC)c(OC)c(OC)c2)SC1=Nc1ccc(OC)cc1 | 1 | -16 | 1 | 3 | 4 | 62* | 55* | -2 | -12
O=C(COc1ccc2cc(Br)ccc2c1)N1CCOCC1 | 5 | 11 | 4 | -1 | -1 | 62* | 36 | 1 | 4
COc1ccc(CCC(=O)Nc2ccc(N3CCOCC3)c(S(=O)(=O)Nc3ccc(OC)cc3)c2)cc1 | . | 4 | . | . | . | 17 | . | . | .
O=C(CSc1nnc(NC(=O)c2ccccc2)s1)NCc1ccco1 | 36 | -2 | 22 | 18 | 15 | -3 | . | . | .
Cc1cc(Cl)cc(C)c1OCC(=O)N1CCN(c2ncccn2)CC1 | 3 | -46 | -7 | 0 | -6 | 76* | 42 | -1 | -16
Cc1ccccc1C(=O)NC(=S)Nc1sc2c(c1C#N)CCCC2 | 3 | 25 | -6 | 0 | -6 | 9 | . | . | .
Cc1ccc(NCCc2ccc(C)nc2)cc1 | 6 | 26 | -18 | 1 | 4 | 47* | 21 | 1 | 10
CCN(CCO)C(=O)c1ccc2nc(Cc3cccc(Cl)c3)oc2c1 | 13 | 18 | 4 | 13 | -18 | 6 | . | . | .
O=C(Nc1ccc(-c2nc3cccnc3s2)cc1)c1ccc(Br)o1 | 13 | -405 | 12 | . | 14 | 2 | . | . | .
Cc1ccccc1NC(=O)c1ccccc1NC(=O)CCC(=O)O | 5 | -6 | -6 | 2 | 4 | -8 | . | . | .
CCCCn1nnnc1C(c1cccs1)N1CCN(C/C=C/c2ccccc2)CC1 (stereo unspecified) | . | 26 | . | . | . | 44* | 9 | 1 | 6
O=C(NCc1ccccc1)c1cc(=O)nc2sc(-c3ccccc3)nn12 | . | 7 | . | . | . | 44* | 26 | -1 | -9
COc1ccc(N2CCN(C(=O)COC(=O)c3cnccn3)CC2)cc1 | 3 | 2 | 4 | -2 | 4 | -1 | . | . | .
CN(Cc1ccccc1)C(=O)CN1C(=O)NC(C)(c2ccc(Cl)cc2)C1=O (stereo unspecified) | -3 | 5 | -10 | 0 | 2 | -13 | . | . | .
